# Screen size: about 220,000 compounds; about 2,600 (1.2%) were called active. Many of the other results were omitted from the sample, so actives are more common in it than they were. A number with no mark means an inactive call.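 Rule for the calls: active = activation above the mean of all tested compounds plus 3 SD, set per screening run (cut at about 8.8% in these data); inactive = the rest.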
# Molecular target: Wee1-like protein kinase (Homo sapiens) (UniProt P30291)
# Test: compounds stabilizing Wee1-luciferase fusion – cell-based, HeLa, Wee1K328M-luciferase, luminescence, primary screen (AID 1321);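 note: cells exposed to compound for 20 h before luminescence read; 0% = DMSO alone and 100% = MG132 at 30 µM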
# Details: HeLa Luc-Wee1K328M stability, at 5 µM, active compounds read high, 100% = proteasome inhibitor MG132 effect
row,SMILES,reporter increase
1,CCCCCCCCCCCCN1C(=O)CSC1c1cccnc1 (centres undefined),-0.61%
2,COc1cccc(/C=N\Nc2nncc(-c3ccccc3)n2)c1,0.25%
3,Cc1ccc(Nc2nc(N)nc(CN3CCN(Cc4ccccc4)CC3)n2)cc1Cl,4.72%
4,Cc1nnc(SCC(=O)N2c3ccccc3C(C)(c3ccc(Cl)cc3)CC2(C)C)s1 (centres undefined),11.3% (active)
5,OCCC1CN(Cc2cccc(O)c2)CCN1CCc1ccccc1 (centres undefined),-3.15%
6,COc1cccc(N(CC(=O)Nc2cccc(N(C)S(C)(=O)=O)c2)S(C)(=O)=O)c1,-1.32%
7,NC(=O)Cc1ccc2sc(-c3ccccc3)nc2c1,14.1% (active)
8,COc1ccccc1NC(=O)C1=C(C)Nc2nc3ccccc3n2C1c1cccs1 (centres undefined),5.69%
9,COc1ccc(CCNS(=O)(=O)c2cccc3cccnc23)cc1OC,-3.35%
10,Cc1nnsc1C(=O)N/N=C/c1ccccc1Cl,2.61%
11,C/C(CC(C)C)=N\Oc1nc(C)cc(C)n1,-1.74%
12,CCCCNC(=S)N/N=C1\CCCCc2ccccc21,9.73% (active)
13,O=C(O)[C@@H]1CCCN1c1ncnc2sc3c(c12)CCC3,3.81%
14,O=C(CSc1ccc(/C=N/NC(=O)c2cccc(F)c2)o1)Nc1ccccc1,9.46% (active)
15,O=P(O)(CN1CCCCCC1)C1Cc2ccccc2C1,2.27%
16,c1ccc(-n2cccc2)c(N2CCCCC2)c1,3.42%
17,COc1ccccc1NC(=O)C1=C(C)NC(=O)NC1c1ccc(C)s1 (centres undefined),9.03% (active)
18,CCOc1ccccc1NC(=O)C1CCN(S(=O)(=O)c2c(C)nn(C)c2C)CC1,-1.78%
19,Cc1ccc(/C=N/NC(=S)Nc2cccc(S(=O)(=O)N(C)C)c2)o1,9.21% (active)
20,COc1ccc(CCn2c(NN=C3CCCC3)nc3c2c(=O)[nH]c(=O)n3C)cc1,-2.59%
21,Cc1ccsc1C(C(=O)NC1CCCCC1)N(C(=O)Cc1cccs1)C1CC1 (centres undefined),-1.86%
22,O=S(=O)(c1ccccc1)N1CN(Cc2ccc(F)cc2)c2nc3ccccc3nc21,2.39%
23,O=C(NCc1cccs1)C1CCN(S(=O)(=O)c2ccc(Cl)cc2)CC1,0.23%
24,O=C(COC(=O)c1ccc(S(=O)(=O)Nc2ccccc2)cc1)NCC1CCCO1 (centres undefined),-1.62%
25,N#CCC(=O)N/N=C/c1ccc(SCC(=O)Nc2ccccc2)o1,-0.66%
26,O=C(N/N=C/c1ccco1)c1ccc(NC(=O)C2CC2)cc1,1.48%
27,COc1ccc(C(=O)N/N=C2\CCS(=O)(=O)c3ccc(F)cc32)cc1OC,0.62%

row,SMILES,reporter increase
1,CN1CCN(c2ccc(CNS(=O)(=O)c3cccc(F)c3)cc2)CC1,-0.49%
2,O=C(c1ccco1)N(Cc1nc2ccccc2c(=O)[nH]1)C1CCCC1,-0.38%
3,COc1ccccc1Nc1nc(N)nc(CSC(=S)N2CCOCC2)n1,-0.95%
4,C/C(=N/NC(=O)CN1CCN(S(=O)(=O)c2ccc(Br)cc2)CC1)c1ccncc1,0.47%
5,CC1(C)CC(N2CCN(C(c3ccccc3)c3ccccc3)CC2)=CC(=[N+]2CCCCC2)C1,-0.62%
6,O=C(NCCCN1CCCCCC1)c1ccc(N2CCCC2=O)cc1,2.16%
7,Nc1scc[n+]1Cc1cccc2cccnc12,4.15%
8,COC(=O)c1sccc1NC(=S)Nc1ccc(C)cc1,2.58%
9,O=C(NN1C(=O)C2C(C1=O)C1C=CC2C12CC2)c1ccccc1Cl (centres undefined),1.5%
10,Cc1cc(C)nc(SCc2cn3c(C)cc(C)nc3n2)n1,1.99%
11,COC(=O)c1c(C)oc(C)c1S(=O)(=O)Nc1ccc(C(C)C)cc1,-0.82%
12,CS/C(=C\C(=O)c1ccco1)Nc1ccccc1Cl,6.17%
13,CCOc1ccc(N2CC(C(=O)N/N=C/c3sccc3C)CC2=O)cc1 (centres undefined),-2.91%
14,CCc1ccc[n+](-c2nc([O-])sc2C=O)c1,10.2% (active)
15,CN1CCN(C(c2cc3cc4c(cc3[nH]c2=O)OCCO4)c2nnnn2C2CCCC2)CC1 (centres undefined),11.8% (active)
16,COc1ccccc1-n1c(-c2cc(-c3ccco3)[nH]n2)n[nH]c1=S,2.11%
17,Nc1ccc(C(=O)OCC(=O)NC2CCS(=O)(=O)C2)cc1[N+](=O)[O-] (centres undefined),-1.54%
18,Cc1ccc(NC(=O)CN2CCc3ccccc3C2)cc1,12.7% (active)
19,Cc1ccc(NC(=S)NC(=O)/C=C/c2ccc(Cl)cc2)cc1,2.86%
20,COc1ccc(-c2[nH]ncc2CN(C)Cc2cc(C)[nH]n2)c(F)c1,-2.83%
21,Cc1[nH][nH]c(=O)c1C(c1ccc2c(c1)OCO2)c1c(C)[nH][nH]c1=O,1.31%
22,c1ccc(CN=C2Nc3ccccc3CS2)nc1,10.7% (active)
23,COc1ccc(NS(=O)(=O)c2ccc(Oc3c(C#N)cccc3C#N)cc2)cc1,-2.73%
24,COc1ccc(O)c(C(=O)c2cnc3onc(C(C)C)c3c2)c1,-2.73%
25,CC1=NOC(=O)/C1=C\c1ccccc1,-0.32%
26,Cc1ccc2[nH]c(=O)c(CC=C(Cl)Cl)c(C)c2c1,-1.17%
27,O=C(NCCCNCc1ccccc1)c1ccc(/C=N/O)nc1,11.4% (active)
